24 compounds from PubChem BioAssay (NCATS) can be followed below.

Experiment [1] deals with Calcium and integrin-binding protein 1 (Homo sapiens) (UniProt Q99828). As to the kind of experiment: Primary qHTS for Identification of Calcium Integrin Binding Protein 1 (CIB1) Competitor (AID 1508620). Also: top concentration of the series differs between compounds. The settings on record: CIB1-GST / FITC-alphaIIb peptide fluorescence polarization; series mostly up to 114 µM. Put shortly: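 Fluorescence polarization competition: GST-tagged CIB1 (1 uM final) preincubated with compound 15 min at room temperature, then FITC-labelled alphaIIb peptide (100 nM final) added. After 15 min at room temperature, polarization read at Ex 480/Em 540.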

Experiment [2] in a line: Primary qHTS for inhibitors of nuclear receptor binding SET domain protein 2 (NSD2) in an isogenic RCH-ACV NSD2 p.E1099K mutant (9B) (AID 1645876). Also: nearly all actives have a fitted effect of over 70% in size. Also: potency is read from the fitted curve at half-maximal effect. The settings on record: RCH-ACV (leukaemia line) NSD2 E1099K (9B) viability, CellTiter-Glo, 72 h; series mostly up to 44.9 µM.

Values joined by “and” are separate entries in the source; they are usually repeats but may differ in a detail not shown here. Equal entries are not always repeated. Inconclusive results are not listed. Values without a mark were called inactive. Active and inactive are the calls of the source. Calls follow the shape of the dose curve; as a rule, active = well fitted inhibition curve with a large enough effect; inconclusive = small, poorly fitted or top-dose-only effect; inactive = flat fitted curve, though single readings scatter. *1 amine or outer side, *2 acyl side, *3 side chain or, on linkers, in order; H or OH if unused. Where a SMILES comes first, the peptide text is derived from it. [ ]: non-standard residue; d: D form. X4 = CC(C)=CCc1cc(C(O)C(N[*:1])C(=O)[*:2])ccc1O
% is scaled to controls: 0 for no effect and ±100 for the full control effect.

Sequence of Calcium and integrin-binding protein 1 (Homo sapiens) (Q99828 whole entry, looked up): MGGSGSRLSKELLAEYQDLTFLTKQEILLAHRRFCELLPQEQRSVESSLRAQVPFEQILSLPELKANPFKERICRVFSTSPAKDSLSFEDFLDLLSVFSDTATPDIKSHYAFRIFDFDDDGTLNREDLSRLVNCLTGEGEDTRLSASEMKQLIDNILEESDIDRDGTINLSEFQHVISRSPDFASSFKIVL

With `CC(C)(O)CC(CO)NC(=O)CC(O)CC(=O)Cc1ccccc1` (stereo not drawn), the Potency result in experiment [1] and in experiment [2] was “inactive” each time.

Turning to `CC1=C(C(=O)O)/C(=C/CO[C@@H]2O[C@H](COC(=O)/C=C/c3ccc(O)cc3)[C@@H](O)[C@H](O)[C@H]2O)C(O)C1` (stereo partly drawn), the Potency entry in experiment [1] and in experiment [2] was “inactive” each time.

Regarding `C[C@H](O)[C@H](O)/C=C/c1cccc(O)c1CO`, the Potency result in experiment [1] and in experiment [2] was “inactive” in each case.

On to `C=C1CCC2C(C)(C)C(O)CCC2(C)C1CCC(C)CCOC(C)=O` (stereo not drawn), for which the Potency entry in experiment [1] and in experiment [2] was “inactive” throughout.

Consider `COc1c2c(c(C)c3c1C(=O)OC3)O[C@@]1(C)CCC3(C(C)(C)O)OC(=O)CC[C@]3(C)[C@H]1C2` (stereo partly drawn), for which the Potency result in experiment [1] and in experiment [2] was “inactive” throughout.

As to `CCC(O)(C(=O)OCc1ccccc1NC(=O)CCC(=O)O)C(C)O` (stereo not drawn), the Potency result in experiment [1] and in experiment [2] was “inactive” in each case.

For `C/C1=C\CC[C@H](C)CCO[C@@H]2O[C@H](CO[C@@H]3OC[C@](O)(COC1=O)[C@H]3O)[C@@H](O)[C@H](O)[C@H]2O`, the Potency entry in experiment [1] and in experiment [2] was “inactive” throughout.

For the compound `CC(C)=CCc1cc(C(O)C2NC(=O)CNC(=O)C(Cc3c[nH]c4ccccc34)NC(=O)C3CCCN3C(=O)CNC(=O)C(C(C)C)NC(=O)CNC2=O)ccc1O` (stereo not drawn) (cyclo(G[X4]GVGPW); configuration not given here), the Potency result in experiment [1] was “inactive”. Further, the activity change, negative = viability loss in experiment [2] was -11.5% [at 9.23 µM].

Consider `C/C=C1\[C@H](O[C@@H]2O[C@H](CO)[C@@H](O)[C@H](O)[C@H]2O)OC=C2C(=O)OCCc3ccc(O)c(c3)Oc3ccc(cc3)CCOC(=O)C[C@H]21`, for which the Potency result in experiment [1] and in experiment [2] was “inactive” each time.

`C/C=C(\C)C(=O)O[C@@H]1CC2[C@@H](CC=C3C[C@@H](O[C@H]4C[C@H](OC)[C@H](O[C@H]5C[C@H](OC)[C@H](O[C@@H]6O[C@H](C)[C@@H](O[C@H]7C[C@H](OC)[C@H](O[C@@H]8O[C@H](CO)[C@@H](O)[C@H](O)[C@H]8O)[C@@H](C)O7)[C@H](OC)[C@H]6O)[C@@H](C)O5)[C@@H](C)O4)CC[C@@]32C)[C@@]2(O)CC[C@H](C(C)=O)[C@@]12C` (stereo partly drawn): in experiment [1], the activity change, negative = inhibition was 2.76% [at 12.4 µM]. The activity change, negative = viability loss in experiment [2] is -8.77% [at 9.23 µM].

Regarding `COC(=O)C1=COC(OC2OC(CO)C(O)C(O)C2O)C2C1C=CC2(O)CO` (stereo not drawn), the Potency entry in experiment [1] and in experiment [2] was “inactive” throughout.

As for `CC1(C)CC[C@]2(C(=O)OC3OC(CO)C(O)C(O)C3O)CC[C@]3(C)C(=CCC4[C@@]5(C)CC[C@H](OC6OC(C(=O)O)C(O)C(OC7OC(CO)C(O)C(O)C7O)C6O)C(C)(C)C5CC[C@]43C)C2C1` (stereo partly drawn), the Potency result in experiment [1] is “inactive”. In addition, in experiment [2], the activity change, negative = viability loss was -3.97% [at 9.23 µM].

As for `Cc1ccccc1CN1C2=NCCN2C(=O)C2=C1CCN(Cc1ccccc1)C2`, the Potency entry in experiment [1] and in experiment [2] was “inactive” in each case.

As for `CC(=O)O[C@H]1CC[C@@]2(C)C(CC[C@@H](C)[C@]23Cc2c(O)cc4c(c2O3)CN([C@@H](CCC(=O)O)C(=O)O)C4=O)C1(C)C` (stereo partly drawn), the Potency entry in experiment [1] and in experiment [2] was “inactive” in each case.

As to `COC(=O)C1=CO[C@@H](O[C@@H]2O[C@H](CO[C@@H]3O[C@H](COC(=O)/C=C/c4cc(OC)c(O)c(OC)c4)[C@@H](O)[C@H](O)[C@H]3O)[C@@H](O)[C@H](O)[C@H]2O)[C@@H]2C(CO)=CC[C@H]12`, the Potency result in experiment [1] and in experiment [2] was “inactive” in each case.

Consider `O=C(c1ccc(/C=C/c2n[nH]c3ccccc23)cc1)N1CCNCC1`, for which the Potency result in experiment [1] is “inactive”. Moreover, the Potency in experiment [2] was 649 nM (active) and 2.63 µM (active).

Take `C[C@]1(CO)CCC[C@]2(C)C3=C(CCC12)COC3` (stereo partly drawn): the Potency entry in experiment [1] and in experiment [2] was “inactive” throughout.

Regarding `O=C(OC[C@@]1(O)CO[C@@H](O[C@H]2[C@H](Oc3ccc(O)cc3)O[C@H](CO)[C@@H](O)[C@@H]2O)[C@@H]1O)c1ccc(O)cc1`, the Potency result in experiment [1] and in experiment [2] was “inactive” throughout.

`COc1cc(/C=C/CO)cc(OC)c1O[C@@H]1O[C@H](CO[C@@H]2O[C@H](CO)[C@@H](O)[C@H](O)[C@H]2O)[C@@H](O)[C@H](O)[C@H]1O`: the Potency entry in experiment [1] and in experiment [2] was “inactive” throughout.

As for `COc1cc2c(cc1OC)N1C(=O)C[C@]34C=CCN5CC[C@@H]2[C@@H](CC3)[C@]514`, the Potency result in experiment [1] and in experiment [2] was “inactive” each time.

On to `Nc1ncnc2c1ncn2CCNCCCCCO`, for which the Potency entry in experiment [1] and in experiment [2] was “inactive” throughout.

In the case of `CC/C=C\CCO[C@@H]1O[C@H](CO)[C@@H](O)[C@H](O)[C@H]1O`, the Potency result in experiment [1] and in experiment [2] was “inactive” throughout.

With `CC1=C(C(=O)O[C@@H]2O[C@H](COC3OCC(O)C(O)C3O)[C@@H](O)[C@H](O)[C@H]2O)C(C)(C)CCC1` (stereo partly drawn), the Potency entry in experiment [1] and in experiment [2] was “inactive” each time.

In the case of `CC(C)=CCC[C@](C)(O[C@@H]1O[C@H](CO)[C@@H](O)[C@H](O)[C@H]1O)[C@H]1CC[C@]2(C)[C@@H]1[C@H](O)CC1[C@@]3(C)CC[C@H](O)C(C)(C)C3[C@@H](O[C@@H]3O[C@H](CO)[C@@H](O)[C@H](O)[C@H]3O[C@@H]3OC[C@@H](O)[C@H](O)[C@H]3O)C[C@]12C` (stereo partly drawn), the Potency result in experiment [1] was “inactive”. Besides, the activity change, negative = viability loss in experiment [2] was -22.1% [at 9.23 µM].
